Experimental data reported in PubChem BioAssay (NCI).
The panel holds about 83,000 compounds, 20% with a hit somewhere; the sample as a whole holds those more often.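 96-well plates, one dose, 48 hours. Percent growth reported; active if below 10.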 Activity calls are given as the source filed them.

These compounds were tested on HT29 colon (assay: NCI-60 one-dose screen, 48 h (100 = growth as untreated, 0 = no growth, -100 = all killed)). Conditions: 10 µM unless noted.

| Structure (SMILES) | growth |
| --- | --- |
| COc1ccc2c(c1)C(=O)c1c-2c(=O)n(CCCCCCC(=O)NO)c2ccccc12 | 3.51% (active) |
| CCC(C)(C)C(=O)O[C@H]1C[C@@H](C)C=C2C=C[C@H](C)[C@H](CC[C@@H]3C[C@@H](O)CC(=O)O3)[C@H]21 | 76.9% (inactive) |
| CCC1=C(c2ccc(OC)cc2)C(C)(C)Oc2c1ccc(O)c2CN1CCCC1 | 50.4% (inactive) |
| CCCCCCCCCCCCCCCCCC1=NC(C)(C)CN1CCO | -44.7% (active) |
| O=C(Nc1ccc(Cl)cc1)Nc1ccc(Nc2nncc3ccccc23)cc1 | 32.4% (inactive) |
| COc1cc(C2C=C(c3ccc(C)cc3)Nc3nc(SC)[nH]c(=O)c32)ccc1Oc1ccnc2cc(Cl)ccc12 (stereo not drawn) | 65.3% (inactive) |
| C=C(C[C@@](O)(C(=O)Oc1ccccc1)C(=O)C1CCCCC1)c1ccccc1 | 103% (inactive) |
| CCCCCCCC1(C)NC(=O)NC1=O (stereo not drawn) | 114% (inactive) |
| CCOC(=O)c1c(C)c(C(=O)OCC)n(C)c1C | 88.5% (inactive) |
| COc1ccc(-c2cncn2-c2ccc(-c3nc4cc(OC)c(OC)c(OC)c4s3)cc2)cc1N | 43.7% (inactive) |
| CCc1[nH]nc(-c2ccc(OC)cc2)c1-c1ccccc1OCCN(CC)CC | 85.9% (inactive) |
| COc1ncc(-c2ccc3nccc(C#CCN4CCN(S(C)(=O)=O)CC4)c3c2)cc1NS(=O)(=O)c1ccc(F)cc1F | 10.3% (inactive) |
| COc1ccc2c(c1)C(=O)c1c-2c(OCCCN(C)C)nc2cc(Br)ccc12 | -19.7% (active) |
| N#Cc1c(N)[nH]c(S)c1C#N | 99.9% (inactive) |
| CC(O)c1nc2c(c(=O)n(C)c(=O)n2C)n1C (stereo not drawn) | 113% (inactive) |
| Cc1ccc(NC(=O)Nc2ccc(-c3cccnc3)cc2N2CCC(CO)CC2)cc1 | 5.68% (active) |
| CCCCCCCCCCCCCCCCN=C(CC(=O)O)C(=O)O | 82.1% (inactive) |
| COc1ccc(CCN2CCCN3C2=Nc2ccccc2S3(=O)=O)cc1 | 13.7% (inactive) |
| Cc1nnc(Nc2ccc(NC(=O)Nc3ccc(Cl)cc3)cc2)c2ccccc12 | 2.24% (active) |

| Structure (SMILES) | growth |
| --- | --- |
| CCCCCCCCCCSc1ncnc2nc[nH]c12 | 90.9% (inactive) |
| C=C(C[C@](O)(C(=O)/C=C/c1ccc(Cl)cc1)C(=O)OC)c1ccccc1 | 16.4% (inactive) |
| O=C(/C=C/c1ccccc1Cl)c1ccc(O)cc1 | 14.5% (inactive) |
| CC(=O)NC1(C(=O)O)CCCC1 | 116% (inactive) |
| CCOC(=O)c1cc(-c2cccnc2)nc2c(Cl)cc(Cl)cc12 | 88% (inactive) |
| CN1C(=O)/C(=C/c2nc(-c3cccc(F)c3)n3ccccc23)c2ccccc21 | 89% (inactive) |
| O=C1C(=O)c2ccc(Br)cc2-c2cc(Br)ccc21 | 105% (inactive) |
| CCN1CCN(c2cc(-c3cn[nH]c3-c3cc(C)cc(OC)c3)nc(-c3cccnc3)n2)CC1 | 33.4% (inactive) |
| ClC1=C(Cl)C(Cl)=C(Cl)C1=C/C=C/c1ccccc1 | 7.03% (active) |
| O=C(CN1CCCCC1)Sc1nnc2sc3ccccc3n12 | 118% (inactive) |
| CN1CCN(Cc2ccc(NC(=O)c3[nH]ncc3Nc3ccnc4ccnn34)cc2)CC1 | 67% (inactive) |
| CC1=CC(=O)C(C(C)=Nc2ccccc2Cl)C(=O)O1 (stereo not drawn) | 101% (inactive) |
| CSc1ncc2ncn(C3OC(CO)C(O)C3O)c2n1 (stereo not drawn) | 108% (inactive) |
| COc1ccc2nc3cc(Cl)ccc3c(Nc3cc(C(C)C)c(O)cc3C)c2c1 | 5.84% (active) |
| c1cnc2ccc3ncccc3c2c1 | 113% (inactive) |
| O=C(Nc1ccc(Cl)cc1)Nc1ccc(Oc2nncc3ccccc23)cc1 | 0.517% (active) |
| CCCCCCCC/C=C/CCCCCCCC1=NC(C)(C)CN1CCO | -42.1% (active) |
| CN(CC(=O)N(Cc1ccc(C2CCCCC2)cc1)c1ccc(C(=O)O)cc1)S(=O)(=O)c1c(F)c(F)c(F)c(F)c1F | -22.3% (active) |
| CCN(CC)CCCNCCCNc1cc(OC)cc2cccnc12 | 40% (inactive) |
